Screens (PubChem BioAssay)
The list is not random: actives were taken first. Their share in the collection is about 1.9%.
aDG glyco up: activators of alpha-DG glycosylation, primary screen, uHTS, Pro5-aDG cells, AlphaScreen; alpha-DG glycosylation AlphaScreen (IIH6); 0% Pro5, 100% B10-LARGE cell signal; activation, % at 10 µM; AID 624168, 2012; 0.22% of 360,000 active;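 active = activation of at least 8% versus controls, or a plate z-score of at least 8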;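 note: Pro5 are CHO cells carrying HIG-tagged alpha-DG that lacks glycosylation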
NCF1 inh: p47phox/p22phox peptide binding inhibitors, primary screen, biochemical, uHTS, NADPH oxidase regulatory subunit | fluorescence polarization, 2 h | inhibition, % at 24.7 µM | 0.53% of 220,000 active | AID 1274, 2008;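 active = inhibition above about 30%, limit read from the data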;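 note: 0% = p47phox with labelled peptide and 100% = labelled peptide alone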
Target sequence (P14598 whole entry, looked up): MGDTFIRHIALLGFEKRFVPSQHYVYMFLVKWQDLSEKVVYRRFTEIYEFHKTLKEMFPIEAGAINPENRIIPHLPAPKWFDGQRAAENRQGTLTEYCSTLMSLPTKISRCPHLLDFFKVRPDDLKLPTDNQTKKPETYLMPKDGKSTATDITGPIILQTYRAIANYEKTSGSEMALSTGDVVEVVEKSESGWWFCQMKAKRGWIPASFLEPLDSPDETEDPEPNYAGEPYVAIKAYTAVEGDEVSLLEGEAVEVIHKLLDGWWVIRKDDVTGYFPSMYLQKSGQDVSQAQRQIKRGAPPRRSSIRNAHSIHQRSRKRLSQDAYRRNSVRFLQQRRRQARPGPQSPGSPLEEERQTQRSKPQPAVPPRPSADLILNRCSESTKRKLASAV
PG9 binder: binders of HIV-1 gp120 antibody PG9, primary screen, biochemical, TR-FRET. TR-FRET gp120-PG9 antibody binding. inhibition, % at 6.7 µM. 0.43% of 360,000 active. HIV-1 gp120 / PG9 antibody interaction. AID 624416, 2012; in the data active = inhibition above about 8.5%
Rev-erbA mod: modulators of Rev-erb alpha DNA binding, primary screen, biochemical, FITC-DNA, fluorescence polarization, uHTS | Rev-erbα–FITC-DNA binding, 90 min | 0.79% of 370,000 active | AID 1259318, 2017 | activity, % at 10 µM;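 active = activity above about 14%, limit read from the data; passing the limit was not always enough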;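 note: 0% = DMSO wells with 35 nM protein and 100% = DMSO wells with 750 nM protein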
ZTA DNA inh: blocks Epstein-Barr virus ZTA, an EBNA-1 counter-screen; 0.15% of 320,000 active; ZTA-DNA binding, fluorescence polarization; inhibition, % at 11 µM; P03206; AID 2234; in the data active = inhibition above about 33%
EBNA-1 inh: EBNA-1 DNA-binding inhibitors, primary screen, biochemical, fluorescence polarization. inhibition, % at 14.8 µM. 0.34% of 300,000 active. AID 1950, 2009; in the data active = inhibition above about 28%
Rev-erbA confirm: modulators of Rev-erb alpha DNA binding, confirmation, biochemical, FITC-DNA, fluorescence polarization, single point; shares compounds with Rev-erbA mod; AID 1259319, 2017; activation, % at 25 µM; 90 min; 61% of 3,000 active;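 active = activation at or above a set limit, or at least 3 SD above the negative control mean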;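 note: 0% = 35 nM protein with DMSO and 100% = 750 nM protein high control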
RORg counter: modulation of RORgamma DNA binding, dose response, counter-screen for Rev-erb alpha modulator project, biochemical, fluorescence polarization, FITC-DNA; shares compounds with Rev-erbA mod; purified RORgamma protein-FITC-DNA binding; IC50, µM; 8% of 910 active; AID 1259320, 2017;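 active = Compounds whose fitted half-maximal concentration for disrupting protein-DNA binding is below 10 micromolar; the record names Rev-erb in its text, so the target is in doubt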
Active calls of the source: *; . = no result given; ! = not active in a repeat.

SMILES	aDG glyco up	NCF1 inh	PG9 binder	Rev-erbA mod	ZTA DNA inh	EBNA-1 inh	Rev-erbA confirm	others
CCOC(=O)N1CCN(c2ncnc3c2oc2nc(C(C)C)c4c(c23)CCC4)CC1	0	10	3	45*	-6	-3	84*	RORg counter=>40
CCC(C)Sc1ccc(-c2nc3cc(C)ccn3c2NC2CCCCC2)cc1 (stereo not given)	5	.	6	20*!	.	.	19*
O=[N+]([O-])c1ccc2nc(COCc3nc4ccccc4[nH]3)[nH]c2c1	.	.	.	7	.	.	.
COc1cccc(C(=O)Nc2ccc(-c3nc4ccccc4o3)c(O)c2)c1	0	-114	2	85*	4	15	64*	RORg counter=>40
CCOC(=O)c1sc(NC(=O)CCc2ccc(OC)cc2)nc1C	0	.	-1	27*	3	-4	13
O=C(O)CN1C(=O)/C(=C\c2cn(CC(=O)N3CCOCC3)c3ccccc23)SC1=S	0	-36	-17	39*	18	5	39*	RORg counter=>40
CC1=NN(c2ccccc2)C(=O)/C1=C\C=C1/N(C)c2ccccc2C1(C)C	0	-52	-4	79*	5	5	87*	RORg counter=8.6*
Cn1cc(C2=C(c3ccc(Cl)cc3Cl)C(=O)NC2=O)c2ccccc21	0	.	-2	36*	6	3	20*
C=CCn1c(=NC(=O)c2ccco2)sc2cc(C(=O)OC)ccc21	0	9	3	28*	20	2	35*	RORg counter=>40
CCCn1nnc(NC(=O)c2ccc(Cl)cc2Cl)n1	0	-2	-1	0	0	7	.
CCOc1ccc(C(=O)Nc2cc(C)c3c(=O)oc4ccccc4c3n2)cc1	0	-106	0	55*	11	0	18*
CCOC(=O)c1c(NC(=S)NCCc2ccccc2)sc2c1CC(C(C)C)OC2 (stereo not given)	0	-13	1	26*	0	0	25*
COc1ccccc1Oc1ccc2c(c1)C(=O)N(c1ccc(C)cc1)C2=O	0	-8	1	28*	9	-3	31*
COc1cc(OC)cc(-c2c(C#Cc3ccsc3)c3cc(Br)ccc3n2C)c1	0	.	-1	-3	6	.	.
CSc1nc2ccc3nc(NC(=O)c4ccccc4)sc3c2s1	0	0	1	38*	9	-1	6
COc1ccc(S(=O)(=O)N2CCN(c3ncccn3)CC2)cc1	0	.	1	1	3	-10	.
C[C@H]1[C@@H](NC(=O)c2ccc(C(C)(C)C)cc2)CC[C@@]23CCCN2C(=O)CCC[C@@H]13	.	.	.	-3	.	.	.
Cc1cc(-c2nnc3sc(-c4ccc(Cl)cc4Cl)nn23)n[nH]1	0	-4	6	45*	13	2	40*	RORg counter=>40
O=c1c2cc3c(cc2[nH]c(=S)n1C1CCN(Cc2ccccc2)CC1)OCO3	0	5	0	15*	28	8	6
Cc1cc(NC(=O)CSc2nc(-c3ccccc3Cl)nc3c2c(=O)n(C)c(=O)n3C)no1	0	.	1	28*	1	0	7
COc1ccc2c(/C=C/c3cc[n+](C)cc3)c[nH]c2c1	0	.	-27	46*	5	5	31*	RORg counter=>40
CCOC(=O)[C@]12CCCCC/C=C\1N(Cc1ccc(OC)cc1)C(=O)[C@H]2CC(=O)NCCC(C)C	.	.	.	-6	.	.	.
Cc1ccc(-n2c(SCC(=O)Nc3cccc(C)c3)nc3c(oc4ccccc43)c2=O)cc1	.	-22	-1	79*	6	3	125*	RORg counter=>40
Cc1cccc(-c2cccc3c4c([nH]c23)[C@@H]2C[C@H](N(C)C(=O)OCc3ccccc3)[C@H]([C@H](C)O)CN2CC4)c1	.	.	.	-1	.	.	.
CN1C/C(=C/c2ccccc2)N2C(=O)C[C@@H](c3ccccc3)N=C12	.	.	.	5	.	.	.
